Calls of active or inactive are those of the source.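 How the source made its calls: active means blocks over 70% of labeled estradiol binding at 10 µM, or over a set limit at 100 nM; inactive means the rest.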
Biological target: Estrogen receptor beta (Homo sapiens) (UniProt Q92731)
Assay: displacement of fluorescent estrogen from ERbeta – cell-based, Cos7 ERbeta-GFP, flow cytometry, primary screen (AID 1210);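 further: 0% = DMSO vehicle wells and 100% = complete loss of labeled estradiol signal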
Conditions: fluorescent estrogen binding, stronger effect = higher value
[1] = ligand binding inhibition, at 0.1 µM

Chain of Estrogen receptor beta (Homo sapiens) (Q92731 whole entry, looked up): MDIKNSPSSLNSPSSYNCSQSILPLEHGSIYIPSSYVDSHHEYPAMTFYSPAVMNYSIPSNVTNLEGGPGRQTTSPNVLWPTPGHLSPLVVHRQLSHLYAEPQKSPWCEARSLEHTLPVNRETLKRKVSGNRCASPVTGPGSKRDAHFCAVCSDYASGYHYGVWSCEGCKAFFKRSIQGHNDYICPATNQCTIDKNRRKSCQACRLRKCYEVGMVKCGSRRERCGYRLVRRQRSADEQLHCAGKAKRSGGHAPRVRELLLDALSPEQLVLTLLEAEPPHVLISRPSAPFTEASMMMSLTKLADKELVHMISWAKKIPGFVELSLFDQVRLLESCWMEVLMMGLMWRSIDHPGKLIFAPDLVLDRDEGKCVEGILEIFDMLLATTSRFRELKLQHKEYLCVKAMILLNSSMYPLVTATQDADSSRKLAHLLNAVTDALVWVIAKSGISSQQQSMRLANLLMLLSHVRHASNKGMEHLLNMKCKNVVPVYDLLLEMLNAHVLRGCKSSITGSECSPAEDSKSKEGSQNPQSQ

Compound | inhibition (at 10 µM) | inhibition [1]
O=C(Cc1cccs1)Nc1ccc(-c2nnn(CC(=O)N3CCOCC3)n2)cc1 | 30% (inactive) | 2%
O=Cc1cn(-c2ccccc2)nc1-c1cc2c(ccc3ccccc32)oc1=O | 39% (active) | 81%
COc1ccc(-c2nc3ccc([N+](=O)[O-])cc3o2)cc1 | 36% (inactive) | 12%
COc1ccc(C(=O)N/N=C(\C)c2ccc3c(c2)C2C=CCC2C(c2ccccc2)N3)cc1 (stereo not given) | 67% (active) | 66%
COc1cccc(NC(=O)CSc2nc3ccccc3c3nc4ccccc4n23)c1 | 31% (inactive) | 18%
Cc1[nH]c2ccc(-c3nnc(SCC(=O)c4ccccc4F)o3)cc2c1C | 18% (inactive) | 28%
Fc1ccc2c(c1)[C@H]1OCC[C@H]1[C@@H](c1ccco1)N2 | 37% (inactive) | 1%
Oc1ccc(-c2nc3ccc4ccccc4c3c3c2CCC3)cc1O | 71% (active) | 47%
CC(=O)c1ccc(NC(=S)N2CCCC(CO)C2)cc1 (stereo not given) | 49% (inactive) | 13%
COc1cccc2cc3c(=O)n(-c4ccccc4)nc-3oc12 | 70% (inactive) | 12%
COc1cc(C(C#N)N2N=C(c3ccccc3)CC2c2ccccc2)ccc1O (stereo not given) | 54% (inactive) | 5%
CC1(C)CCCN(C(=O)c2coc(=O)c(Br)c2)C1 | 49% (inactive) | 18%
c1ccc(-c2nnc3sc(Cc4cccs4)nn23)cc1 | 18% (inactive) | 20%
CCOc1ccc(Nc2oc(-c3ccccc3Cl)nc2C#N)cc1 | 25% (inactive) | 43%
C/C(N)=C(/C#N)C(=O)CSc1nnc(COc2ccccc2Cl)o1 | 44% (inactive) | 44%

Reference: PubChem BioAssay AID1210 (NMMLSC, 2008)
